# From PubChem BioAssay
# Where “and” joins values, the source holds several entries; their conditions need not be identical. Equal entries are not always repeated. Inconclusive results are not listed. Calls of active or inactive are those of the source. Unless noted, no stated cut-off is given here; in the data, active means inhibition above about 80%; inactive means the rest.
# Experiments:
# [1] = viability loss in pontine glioma line – cell-based, SU-DIPG-XXV, MIPE5.0, CellTiter-Glo, qHTS, dose response (AID 1347065; cut-off not given, nearly all actives have AC50 up to about 26 µM;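 further: cells exposed to compound for 48 hours before ATP readout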); conditions: CellTiter-Glo ATP luminescence
# [2] = JHH-DIPG-1 glioma cell viability, MIPE5.0 library, CellTiter-Glo luminescence, qHTS (AID 1347067; cut-off not given, nearly all actives have AC50 up to about 26 µM;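 further: cells exposed to compound for 48 hours before readout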); conditions: JHH-DIPG-1 glioma viability, CellTiter-Glo ATP luminescence
# [3] = SU-DIPG-XXV glioma cell viability, MIPE5.0 library, qHTS (AID 1347068; cut-off not given, nearly all actives have IC50 up to about 30 µM;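 further: cells exposed to compound for 48 hours before viability readout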)
# [4] = LFS_MB_P medulloblastoma growth inhibition, cell-based, chromothripsis tumors, cisplatin or BGB combos (AID 1671449); conditions: LFS_MB_P medulloblastoma cells;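 further: cells exposed for 96 hours; 0% = vehicle DMSO and 100% = killing by high DMSO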
# [5] = HDN33 neuroblastoma growth inhibition, cell-based, chromothripsis tumors, cisplatin or BGB combos (AID 1671450); conditions: HDN33 neuroblastoma cells, stronger effect = higher value;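 further: cells exposed to compound for four days; 0% = vehicle DMSO and 100% = cell killing by high DMSO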
# [6] = ICB984 medulloblastoma cell growth inhibition, synergistic combos for chromothripsis tumors, cisplatin or BGB combos (AID 1671451; call rule not given here;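 further: cells exposed for 96 hours before readout; 0% = vehicle DMSO and 100% = killing by high DMSO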); conditions: ICB984 medulloblastoma cells, drug combinations, stronger effect = higher value
# [7] = LFS_MB_1R medulloblastoma cell growth inhibition, synergistic combos for chromothripsis tumors, cisplatin or BGB combos (AID 1671452); conditions: LFS_MB_1R medulloblastoma cells, stronger effect = higher value;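 further: cells exposed for 96 hours before readout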
# [8] = HTB85 osteosarcoma cell growth inhibition, synergistic combos for chromothripsis tumors, BGB or cisplatin IC20 combos (AID 1671453); conditions: HTB85 osteosarcoma cells, drug combinations, stronger effect = higher value;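 further: cells exposed for 96 hours before readout; 0% = vehicle DMSO and 100% = high DMSO killing control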
# [9] = CRL2098 osteosarcoma cell growth inhibition, synergistic combos for chromothripsis tumors, BGB or cisplatin IC20 combos (AID 1671454); conditions: CRL2098 osteosarcoma cells, drug combinations, stronger effect = higher value;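 further: cells exposed for 96 h before readout; 0% = vehicle DMSO and 100% = killing by high DMSO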
# [10] = HD-MB03 medulloblastoma cell growth inhibition, synergistic combos for chromothripsis tumors, BGB or cisplatin IC20 combos (AID 1671455; in the data active means inhibition above about 83%;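 further: 0% = vehicle DMSO and 100% = high DMSO as cytotoxic control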); conditions: HD-MB03 medulloblastoma cells, stronger effect = higher value
# [11] = UWB1.289 ovarian carcinoma cell growth inhibition, synergistic combos for chromothripsis tumors, BGB or cisplatin combos (AID 1671456); conditions: UWB1.289 ovarian carcinoma cells, stronger effect = higher value;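 further: cells exposed to compound for four days; 0% = vehicle DMSO and 100% = killing by high DMSO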
# [12] = LFS_MB_2R medulloblastoma cell growth inhibition, synergistic combos for chromothripsis tumors, cisplatin combos (AID 1671457); conditions: LFS_MB_2R medulloblastoma cells, stronger effect = higher value;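 further: cells exposed to compound for four days before readout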
# [13] = MDA-MB-436 breast carcinoma cell growth inhibition, synergistic combos for chromothripsis tumors, BGB or cisplatin combos (AID 1671458; call rule not given here;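 further: cells exposed for 96 hours; 0% = vehicle DMSO and 100% = killing by high DMSO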); conditions: MDA-MB-436 breast carcinoma growth inhibition, drug combinations, stronger effect = higher value
# [14] = UWB1.289_BRCA1 ovarian cancer growth, cell-based, BGB or cisplatin combinations (AID 1671459); conditions: UWB1.289 BRCA1 ovarian carcinoma, drug combinations, stronger effect = higher value
# [15] = human astrocyte viability loss, single and combined drugs, cytotoxicity control for chromothriptic childhood tumor combination screen, cell-based, BGB or cisplatin IC20 combos (AID 1671460); conditions: Human astrocytes, drug combinations, stronger effect = higher value;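 further: cells exposed to compounds for 96 hours before viability readout; 0% = vehicle and 100% = killing control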
# [16] = growth inhibition of BT084 medulloblastoma cells, cell-based, ICGC_MB145, cisplatin and BGB IC40 combos (AID 1671461); conditions: drug combinations, stronger effect = higher value;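 further: cells exposed to drugs for 96 hours; 0% = vehicle DMSO and 100% = high DMSO full killing control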
# [17] = growth inhibition of RCMB18 medulloblastoma cells, cell-based, cisplatin and BGB IC40 combos (AID 1671462); conditions: stronger effect = higher value;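 further: cells exposed to compound for four days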
# [18] = growth inhibition of CRL1545 osteosarcoma cells, cell-based, cisplatin and BGB IC20 combos (AID 1671464); conditions: stronger effect = higher value;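 further: cells exposed to compound for 96 hours before readout; 0% = vehicle DMSO and 100% = high DMSO killing control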
# [19] = measured here: combination with BGB IC40, at 0.05 µM
# [20] = measured here: with BGB IC20 combination, at 0.5 µM
# [21] = measured here: with cisplatin IC20 combination, at 0.5 µM
# [22] = measured here: combination with cisplatin, at 0.5 µM
# [23] = measured here: combination with cisplatin, at 5 µM
structure (smiles),measurement,setting,value
Nc1ccc(F)cc1NC(=O)c1ccc(CNC(=O)/C=C/c2cccnc2)cc1,AC50,[1],5.9 µM (active)
same,AC50,[2],9.34 µM (active)
same,IC50,[3],16.6 µM (active)
same,inhibition,"[4]; at 0.5 µM, stronger effect = higher value",-9.27% (inactive) and 17.5% (inactive)
same,inhibition,"[4]; measured here: combination with BGB IC20, at 0.005 µM",-31.2% and 6.89%
same,inhibition,"[4]; measured here: combination with BGB IC40, at 0.005 µM",-55.6% and -31.5%
same,inhibition,[4]; [19],-32.7% and -5.83%
same,inhibition,"[4]; measured here: combination with cisplatin, at 0.5 µM, stronger effect = higher value",16% and 62.9%
same,inhibition,"[4]; measured here: combination with cisplatin, at 5 µM, stronger effect = higher value",108% and 116%
same,inhibition,"[5]; BGB combo, at 5 µM",80.7%
same,inhibition,[5]; at 0.5 µM,12.4% (inactive) and 12.7% (inactive)
same,inhibition,"[5]; cisplatin combo, at 5 µM",80.6% and 84.9%
same,inhibition,[5]; [20],1.48% and 7.37%
same,inhibition,[5]; [21],26.1% and 17.9%
same,inhibition,"[5]; single agent, at 5 µM",78.9% and 79.8%
same,inhibition,"[6]; BGB IC20 combo, at 0.005 µM",6.31% and 11.4%
same,inhibition,"[6]; BGB IC40 combo, at 0.005 µM",6.94% and 2.58%
same,inhibition,"[6]; BGB IC40 combo, at 0.05 µM",84.2% and 81%
same,inhibition,[6]; at 0.5 µM,-12.1% (inactive) and -33.8% (inactive)
same,inhibition,"[6]; cisplatin combo, at 0.05 µM",83.9% and 80.3%
same,inhibition,"[6]; cisplatin combo, at 0.5 µM",-1.65% and -31.4%
same,inhibition,"[6]; cisplatin combo, at 5 µM",-26.1% and -13.8%
same,inhibition,"[6]; measured here: 5 uM single agent, at 5 µM",-14% and -9.96%
same,inhibition,[7]; at 0.5 µM,30% (inactive) and 36% (inactive)
same,inhibition,[7]; [19],-28.7% and -30.1%
same,inhibition,[7]; [22],65% and 50%
same,inhibition,[7]; [23],97% and 96%
same,inhibition,[8]; at 0.5 µM,21% (inactive) and 24% (inactive)
same,inhibition,"[8]; measured here: with BGB IC20, at 0.5 µM",43.2% and 13.5%
same,inhibition,"[8]; measured here: with BGB IC20, at 5 µM",97.2% and 95.3%
same,inhibition,"[8]; measured here: with cisplatin IC20, at 0.5 µM",15.4% and 37.9%
same,inhibition,"[8]; measured here: with cisplatin IC20, at 5 µM",97.9% and 96.5%
same,inhibition,"[8]; single agent, at 5 µM",91.8% and 89.6%
same,inhibition,[9]; at 0.5 µM,-40.8% (inactive) and -34.5% (inactive)
same,inhibition,"[9]; measured here: combination with BGB at IC20, at 0.5 µM",-53.4% and -17.4%
same,inhibition,"[9]; measured here: combination with cisplatin at IC20, at 0.5 µM",-22.2% and -51.8%
same,inhibition,[10]; at 0.5 µM,19.9% (inactive) and 36% (inactive)
same,inhibition,"[10]; measured here: combo with BGB at IC20, at 0.5 µM",24.3% and 36.2%
same,inhibition,"[10]; measured here: combo with cisplatin at IC20, at 0.5 µM",28.3% and 50.6%
same,inhibition,[11]; at 0.5 µM,6.29% (inactive) and 20.9% (inactive)
same,inhibition,"[11]; measured here: inhibition with BGB combination, at 0.05 µM",-10.5% and -21.7%
same,inhibition,"[11]; measured here: inhibition with cisplatin combination, at 0.05 µM",-34.6% and -15.2%
same,inhibition,[12]; at 0.5 µM,19.4% (inactive) and 17.9% (inactive)
same,inhibition,[12]; [22],42.4% and 41%
same,inhibition,[12]; [23],91.1% and 92.2%
same,inhibition,[13]; at 0.5 µM,-0.59% (inactive) and 2.18% (inactive)
same,inhibition,"[13]; measured here: BGB combination, at 0.5 µM",-5.08% and -6.18%
same,inhibition,"[13]; measured here: BGB combination, at 5 µM",27.2% and 23.4%
same,inhibition,"[13]; measured here: cisplatin combination, at 0.5 µM",-7.52% and 1.65%
same,inhibition,"[13]; measured here: cisplatin combination, at 5 µM",37.2% and 38.6%
same,inhibition,"[14]; BGB combination, concentration series, at 5 µM",85.3% and 82.2%
same,inhibition,[14]; at 0.5 µM,1.02% (inactive) and 1.89% (inactive)
same,inhibition,"[14]; cisplatin combination, concentration series, at 5 µM",98.1% and 92.9%
same,inhibition,[15]; at 0.5 µM,-0.32% (inactive) and -2.77% (inactive)
same,inhibition,"[15]; measured here: combo with BGB IC20, at 0.5 µM",-0.373% and -1.39%
same,inhibition,"[15]; measured here: combo with cisplatin IC20, at 0.5 µM",-8.73% and -1.18%
same,inhibition,[16]; at 0.5 µM,39.6% (inactive) and 45% (inactive)
same,inhibition,"[16]; cisplatin combination, at 0.5 µM",58.4% and 61.5%
same,inhibition,"[16]; cisplatin combination, at 5 µM",87.7% and 92.4%
same,inhibition,"[16]; measured here: BGB IC40 combination 0.05 uM, at 0.05 µM",-24% and -23.6%
same,inhibition,"[16]; single agent, at 5 µM",65.3% and 57.1%
same,inhibition,[17]; at 0.5 µM,43.9% (inactive) and 41.5% (inactive)
same,inhibition,"[17]; cisplatin combo, at 5 µM",93.2% and 98.3%
same,inhibition,"[17]; measured here: BGB IC40 combination, at 0.05 µM",-7.17% and -21.6%
same,inhibition,[17]; [22],52.2% and 77.9%
same,inhibition,"[17]; single agent, at 5 µM",82.6% and 79%
same,inhibition,[18]; at 0.5 µM,45.6% (inactive) and 32.9% (inactive)
same,inhibition,[18]; [20],25.5% and 27%
same,inhibition,[18]; [21],54.9% and 35.9%
same,inhibition,"[18]; single agent, at 0.05 µM",-31.6% and 15.5%
same,inhibition,"[18]; single agent, at 5 µM",32.4% and 21.9%
